Growth data for 38 compounds are collected here from PubChem BioAssay (NCI).

Compounds without any hit were thinned out: in the full panel of roughly 83,000, 20% have a hit.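 Cells were grown in 96-well plates and exposed to the test compound at a single concentration for 48 hours; results are reported as percent growth, with values below 10 considered active.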 Values without a mark were called inactive. Activity calls are given as the source filed them.

The first test relates to NCI-H322M lung. As to the kind of experiment: NCI-60 one-dose screen, 48 h (100 = growth as untreated, 0 = no growth, -100 = all killed). As to conditions: 10 µM unless noted.
On to `NC1=NC(c2cccc(Br)c2)c2sc3ccc(Cl)cc3c2N1` (stereo not given), for which the growth is 89.6%. On the same count and under the same terms, the same measure for `CCCCn1c(-c2ccc(-c3nc(-c4ccc(Cl)cc4)no3)cc2)nc(-c2ccccc2)c1-c1ccccc1`: 90.4%.

In the case of `CCc1ccccc1-n1c(N)c(C#N)c(-c2ccc(Cl)cc2)c(C#N)c1=O`, the growth was 140%. Same read-out and setting: the same measure for `Cc1ccc(/C=N\NC(=O)c2[nH]c3ccc(F)cc3c2-c2ccccc2)cc1`: 57.7%; for `COc1ccc(/C=C/c2c(C(=O)/C=C/c3ccc(C(F)(F)F)cc3)c(C)nc3ccccc23)cc1`: 6.19% (active). As for `Cc1c(C(=O)/C=C/Nc2c(Cl)cc(S(N)(=O)=O)cc2Cl)sc2nc3ccccc3n12`, the growth was 107%. Still for that read-out and setting: the figure for `CC(=O)N1N=C(c2ccc(Nc3nc(Nc4ccc(F)cc4)nc(Nc4ccc(Cl)cc4)n3)cc2)CC1c1ccc(Cl)cc1` (stereo not given) is 85.3%; for `COc1ccccc1/C=C1\Oc2cc(OCCN3CCC(Cc4ccccc4)CC3)ccc2C1=O` it is 85.6%. The same measure, in the same setting: the same measure for `Cc1nc2ccccc2c(/C=C/c2ccccc2)c1C(=O)/C=C/c1ccc(C(F)(F)F)cc1`: 2.79% (active); for `Cc1[nH]c(C(=O)Nc2ccc(C(=O)N3CCNCC3)cc2OC(C)C)c(Cl)c1Cl`: 86.1%. Same read-out and setting: the figure for `CN1C(=O)N(C)C2Nn3c(s/c(=C\c4ccccc4)c3=O)=NC21` (stereo not given) is 97%.

Consider `COc1ccc([C@H]2c3cc(OC)c(OC)cc3C=C(C=O)C2CO)cc1OC` (stereo not given in full), for which the growth was 97.8%. Consider `O=c1n(Cc2ccc3ccccc3c2)ccn1Cc1ccc2ccccc2c1`, for which the growth was 86.3%.

As for `N/C(=N\c1nc2ccccc2s1)NC(=O)Nc1cccc2ccccc12`, the growth is 41.8%. On to `O=C(N=c1oc2ccccc2cc1-c1cc2ccccc2[nH]1)Nc1ccc(Cl)cc1`, for which the growth was 87.8%. `Fc1cc(-c2nnc3sc(-c4ccc(Cl)cc4Cl)nn23)c(Cl)cc1Cl`: the growth is 89.7%. Still for that read-out and setting: the same measure for `CSc1ccc2c(c1)c(CCN)c(C)n2Cc1ccc(Cl)c(Cl)c1`: -83% (active); for `OC(c1ccccc1)C(NC(Cc1ccccc1)c1ccccc1)c1ccccc1` (stereo not given): 93.2%. On the same count and under the same terms, the figure for `O=C(/C=C/c1ccc([N+](=O)[O-])o1)NNC(=O)c1cc2ccccc2cc1O` is 23.3%; for `CCCCCCCCCCCCCCCCCCOc1ccccc1CC(=O)OCC[N+](CC)(CC)CC` it is 70.6%. On to `Cc1c(C(=O)NCCN2CCOCC2)cn2ncnc(Oc3ccc(NC(=O)Nc4ccc(Cl)c(C(F)(F)F)c4)cc3)c12`, for which the growth was 73.8%. Take `Cc1ccc2c(n1)C(=O)C(Cl)=C(Nc1ccccc1C(C)C)C2=O`: the growth is 62.7%. Take `Nc1cc2c(cc1Br)-c1cc(Cl)ccc1C2=O`: the growth was 102%. The same measure, in the same setting: the same measure for `Cc1nn(-c2ccccc2)c2c1N=c1s/c(=C\c3ccc(C(F)(F)F)cc3)c(=O)n1CN2`: 75.7%. For the compound `COc1ccc2c(c1)/C(=C/c1sc(=S)n(Cc3ccco3)c1O)C=N2`, the growth is 89%.

Consider `COc1nc2ccccc2cc1-c1nc2c(cnn2-c2ccccc2)c(=O)[nH]1`, for which the growth is 82.1%.

Turning to `Cc1[nH]c(C(=O)Nc2ccc(C(=O)NCCN)cc2OC(C)C)c(Cl)c1Cl`, the growth is 53.3%. Same read-out and setting: the figure for `CC(C)c1cc(C(C)C)c(S(=O)(=O)Oc2ccc(NC(=O)c3ccc(Cl)cc3)cc2)c(C(C)C)c1` is 60.4%; for `CN1C(=O)CNC(=O)[C@H](NC(=O)c2nc3ccccc3cc2O)CSSC[C@H]1C(=O)NCCCc1nc2ccccc2cc1O` it is 70.6%; for `O=S(=O)(Nc1ccc(-c2nc(-c3cccc(OCCN4CCOCC4)c3)c(-c3ccnc(Br)c3)[nH]2)cc1)c1ccccc1` it is 53.5%. Same read-out and setting: the same measure for `COc1ccc(-c2cc3c4c(nc5ccccc5c4c2)CC(c2cc(OC)c(OC)c(OC)c2)O3)cc1` (stereo not given): 54.2%; for `COc1ccc(/C=N/Nc2cc(=O)[nH]c3ccc(Cl)cc23)cc1`: 66.3%; for `COc1ccc(S(=O)(=O)n2c3ccccc3n3ncc(-c4nnc(C)o4)c23)cc1`: 49%. Same read-out and setting: the figure for `CCc1cccc2c3c(sc12)C(c1ccc(Cl)cc1)C(C#N)=C(N)O3` (stereo not given) is 49.6%; for `Clc1ccc(C(/C=C/c2sc(Cl)nc2Cl)=N/Nc2cc(Cl)cc(Cl)c2)cc1` it is 99.9%. As to `Cc1cc(-c2cc(C)c(N)cc2C)c(C)cc1N`, the growth was 118%. On the same count and under the same terms, the figure for `O=C(Nc1ccc(F)cc1F)c1cc(F)ccc1O` is -6.69% (active).

Another test deals with HOP-62 NSCLC. The test is described as above. As to conditions: 10 µM unless noted.
As to `NC1=NC(c2cccc(Br)c2)c2sc3ccc(Cl)cc3c2N1` (stereo not given), the growth was 91.5%.

Regarding `CCCCn1c(-c2ccc(-c3nc(-c4ccc(Cl)cc4)no3)cc2)nc(-c2ccccc2)c1-c1ccccc1`, the growth was 92.4%. On the same count and under the same terms, the same measure for `CCc1ccccc1-n1c(N)c(C#N)c(-c2ccc(Cl)cc2)c(C#N)c1=O`: 101%; for `Cc1ccc(/C=N\NC(=O)c2[nH]c3ccc(F)cc3c2-c2ccccc2)cc1`: 42.3%; for `COc1ccc(/C=C/c2c(C(=O)/C=C/c3ccc(C(F)(F)F)cc3)c(C)nc3ccccc23)cc1`: -1.82% (active).

Take `Cc1c(C(=O)/C=C/Nc2c(Cl)cc(S(N)(=O)=O)cc2Cl)sc2nc3ccccc3n12`: the growth was 107%. `CC(=O)N1N=C(c2ccc(Nc3nc(Nc4ccc(F)cc4)nc(Nc4ccc(Cl)cc4)n3)cc2)CC1c1ccc(Cl)cc1` (stereo not given): the growth is 84.1%.

`COc1ccccc1/C=C1\Oc2cc(OCCN3CCC(Cc4ccccc4)CC3)ccc2C1=O`: the growth is 103%. On the same count and under the same terms, the same measure for `Cc1nc2ccccc2c(/C=C/c2ccccc2)c1C(=O)/C=C/c1ccc(C(F)(F)F)cc1`: -21.9% (active); for `Cc1[nH]c(C(=O)Nc2ccc(C(=O)N3CCNCC3)cc2OC(C)C)c(Cl)c1Cl`: 88.7%; for `CN1C(=O)N(C)C2Nn3c(s/c(=C\c4ccccc4)c3=O)=NC21` (stereo not given): 97.8%.

`COc1ccc([C@H]2c3cc(OC)c(OC)cc3C=C(C=O)C2CO)cc1OC` (stereo not given in full): the growth is 62.1%. Consider `O=c1n(Cc2ccc3ccccc3c2)ccn1Cc1ccc2ccccc2c1`, for which the growth is 66%. In the case of `N/C(=N\c1nc2ccccc2s1)NC(=O)Nc1cccc2ccccc12`, the growth was 34.5%. Consider `O=C(N=c1oc2ccccc2cc1-c1cc2ccccc2[nH]1)Nc1ccc(Cl)cc1`, for which the growth is 83.3%.

As to `Fc1cc(-c2nnc3sc(-c4ccc(Cl)cc4Cl)nn23)c(Cl)cc1Cl`, the growth is 97.9%. Regarding `CSc1ccc2c(c1)c(CCN)c(C)n2Cc1ccc(Cl)c(Cl)c1`, the growth is -78.2% (active). For `OC(c1ccccc1)C(NC(Cc1ccccc1)c1ccccc1)c1ccccc1` (stereo not given), the growth is 88%. For `O=C(/C=C/c1ccc([N+](=O)[O-])o1)NNC(=O)c1cc2ccccc2cc1O`, the growth was 27.5%.

As to `CCCCCCCCCCCCCCCCCCOc1ccccc1CC(=O)OCC[N+](CC)(CC)CC`, the growth was 41%. Still for that read-out and setting: the figure for `Cc1c(C(=O)NCCN2CCOCC2)cn2ncnc(Oc3ccc(NC(=O)Nc4ccc(Cl)c(C(F)(F)F)c4)cc3)c12` is 20.5%. Consider `Cc1ccc2c(n1)C(=O)C(Cl)=C(Nc1ccccc1C(C)C)C2=O`, for which the growth is 90.8%. On the same count and under the same terms, the figure for `Nc1cc2c(cc1Br)-c1cc(Cl)ccc1C2=O` is 99.1%. On the same count and under the same terms, the same measure for `Cc1nn(-c2ccccc2)c2c1N=c1s/c(=C\c3ccc(C(F)(F)F)cc3)c(=O)n1CN2`: 87.7%; for `COc1ccc2c(c1)/C(=C/c1sc(=S)n(Cc3ccco3)c1O)C=N2`: 39.6%; for `COc1nc2ccccc2cc1-c1nc2c(cnn2-c2ccccc2)c(=O)[nH]1`: 44.2%. Regarding `Cc1[nH]c(C(=O)Nc2ccc(C(=O)NCCN)cc2OC(C)C)c(Cl)c1Cl`, the growth was 59.9%. Regarding `CC(C)c1cc(C(C)C)c(S(=O)(=O)Oc2ccc(NC(=O)c3ccc(Cl)cc3)cc2)c(C(C)C)c1`, the growth is 57.9%. Still for that read-out and setting: the figure for `CN1C(=O)CNC(=O)[C@H](NC(=O)c2nc3ccccc3cc2O)CSSC[C@H]1C(=O)NCCCc1nc2ccccc2cc1O` is 81.8%; for `O=S(=O)(Nc1ccc(-c2nc(-c3cccc(OCCN4CCOCC4)c3)c(-c3ccnc(Br)c3)[nH]2)cc1)c1ccccc1` it is 40.3%.

For the compound `COc1ccc(-c2cc3c4c(nc5ccccc5c4c2)CC(c2cc(OC)c(OC)c(OC)c2)O3)cc1` (stereo not given), the growth is 34.7%. In the case of `COc1ccc(/C=N/Nc2cc(=O)[nH]c3ccc(Cl)cc23)cc1`, the growth is 71.9%. With `COc1ccc(S(=O)(=O)n2c3ccccc3n3ncc(-c4nnc(C)o4)c23)cc1`, the growth was 37.3%. For the compound `CCc1cccc2c3c(sc12)C(c1ccc(Cl)cc1)C(C#N)=C(N)O3` (stereo not given), the growth is 36.9%. On the same count and under the same terms, the same measure for `Clc1ccc(C(/C=C/c2sc(Cl)nc2Cl)=N/Nc2cc(Cl)cc(Cl)c2)cc1`: 99.1%; for `NCCCNc1nc2ccccc2c2c(=O)c3cc(OC(F)(F)F)ccc3sc12`: 51.6%; for `Cc1cc(-c2cc(C)c(N)cc2C)c(C)cc1N`: 93.1%.

For the compound `O=C(Nc1ccc(F)cc1F)c1cc(F)ccc1O`, the growth was 16.4%.
